Results filed as inconclusive are left out. Active and inactive are the calls of the source. Unless noted, calls follow the shape of the full dose curve.
How the values were obtained:
[1] = Nuclear factor erythroid 2-related factor 2/antioxidant responsive element (Nrf2/ARE) small molecule agonists: qHTS cell viability counter screen in human keratinocytes (AID 1919968; active = well fitted curve in the direction sought with a large enough effect in the repeat runs; an effect the other way counts as inactive or inconclusive; also: nearly all actives have a fitted effect of over 55% in size; also: potency is read from the fitted curve at half-maximal effect)
In short: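 Cells of the KeratinoSens line were plated at 1,500 per well and left for 5 h before compound transfer from DMSO stocks. After a 23 h incubation (37 C, 5% CO2), CellTiter-Fluor was added. Signal was taken as fluorescence intensity 1 h later.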

[2] = target: Gonadotropin-releasing hormone receptor (Homo sapiens) (UniProt P30968); assay: Human gonadotropin-releasing hormone receptor (GnRHR) small molecule agonists, calcium flux assay in GnRHR-HEK293 cells (AID 1920063); also: nearly all actives have a fitted effect of over 35% in size
In short: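 Compounds dissolved in DMSO are pin-transferred onto dye-loaded GnRHR-HEK293 cells, which were seeded 18 h before at 37 C/5% CO2. Calcium signal is read as fluorescence intensity at 1 s intervals for 3 min.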

[3] = target: KiSS-1 receptor (Homo sapiens) (UniProt Q969F8); assay: Human kisspeptin (KISS1R) small molecule agonists, calcium flux assay in KISS1R-HEK293 cells (AID 1920064; active = well fitted curve in the direction sought with a large enough effect in the repeat runs; an effect the other way counts as inactive or inconclusive)
In short: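 Cell line: HEK293, stable human KISS1R. Dye loading 1 h at 37 C after 18 h culture. Read: kinetic fluorescence, 480/540 nm, 3 min at 1 s intervals.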

[4] = G protein-coupled receptor (GPCR) small molecule agonists, calcium flux assay: HEK293 wild type cell line counter screen (AID 1920065)
In short: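 Tox21 10K compounds, 15 concentrations each in triplicate, pin-transferred in DMSO onto dye-loaded cells; kinetic read at 480/540 nm for 3 min, 1 s intervals.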

[5] = p53 small molecule agonists, cell-based qHTS assay with human liver microsomes (AID 1963577)
In short: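 Fluorescence of the beta-lactamase reporter in p53RE-bla cells, detected with LiveBLAzer substrate (2 h, room temperature, dark), served as the read-out after 16 h compound exposure at 37 C with human liver microsomes and NADPH, each 0.5 mg/mL final.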

[6] = p53 small molecule agonists, cell-based qHTS assay with rat liver microsomes (AID 1963578)
In short: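 Cells carrying a p53 response element–beta-lactamase reporter were plated and rested 5 h, then dosed with compound in DMSO plus rat liver microsomes and NADPH, each at 0.5 mg/mL final. After 16 h at 37 C, LiveBLAzer substrate was added for 2 h.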

[7] = p53 small molecule agonists, cell-based qHTS assay with human liver microsomes: qHTS cell viability counter screen (AID 1963579); also: nearly all actives have a fitted effect of over 45% in size
In short: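 Cytotoxicity counter screen: p53RE-bla, 4,000 cells/well; 5 h settle, 37 C/5% CO2; cpd + HLM 0.5 mg/mL + NADPH 0.5 mg/mL (final); 16 h, 37 C; CellTiter-Glo, 30 min RT, luminescence.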

[8] = p53 small molecule agonists, cell-based qHTS assay with rat liver microsomes: qHTS cell viability counter screen (AID 1963580); also: nearly all actives have a fitted effect of over 45% in size
In short: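 Cytotoxicity counter screen: intracellular ATP read by CellTiter-Glo luminescence in the p53 reporter wells. HCT-116 p53RE-bla cells were treated for 16 h at 37 C alongside rat liver microsomes and NADPH, each 0.5 mg/mL final.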

[9] = p53 small molecule agonists, cell-based qHTS assay: qHTS cell viability counter screen (AID 1963581); also: nearly all actives have a fitted effect of over 45% in size
In short: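 ATP content measured by luminescence in HCT-116 p53RE-bla cells treated 16 h at 37 C, same wells as the reporter screen.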

[10] = target: 5-hydroxytryptamine receptor 2A (Homo sapiens) (UniProt P28223); assay: 5-hydroxytryptamine receptor 2A (HTR2A) small molecule antagonists, cell-based qHTS assay (AID 1963586); also: nearly all actives have a fitted effect of over 45% in size
In short: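 CHO cells stably expressing human HTR2A were plated for 18 h at 37 C, then loaded with calcium dye for 1 h. Compounds were preincubated 5 min at room temperature before DOI (4 nM solution) was added. Kinetic fluorescence was read for 3 min.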

[11] = target: 5-hydroxytryptamine receptor 2A (Homo sapiens) (UniProt P28223); assay: 5-hydroxytryptamine receptor 2A (HTR2A) small molecule agonists, cell-based qHTS assay (AID 1963587); also: nearly all actives have a fitted effect of over 30% in size
In short: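 Kinetic calcium-flux fluorescence (2 min, 1 sec intervals) after compound addition in agonist mode. HTR2A-CHO cells were cultured 18 h, then dye-loaded 1 h at 37 C.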

[12] = target: Muscarinic acetylcholine receptor M1 (Homo sapiens) (UniProt P11229); assay: Cholinergic receptor muscarinic 1 (CHRM1) small molecule antagonists, cell-based qHTS assay (AID 1963588); also: nearly all actives have a fitted effect of over 40% in size
In short: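 Compounds were tested at 15 concentrations in three independent runs. Dye-loaded CHRM1-CHO cells were exposed 5 min at room temperature before stimulation by acetylcholine added at 50nM. Intracellular calcium was read kinetically on FDSS for 3 min.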

[13] = target: Muscarinic acetylcholine receptor M1 (Homo sapiens) (UniProt P11229); assay: Cholinergic receptor muscarinic 1 (CHRM1) small molecule agonists, cell-based qHTS assay (AID 1963589); also: nearly all actives have a fitted effect of over 35% in size
In short: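 Homogeneous fluorescence calcium flux, agonist mode. Human M1-expressing CHO cells; compound dosed at 15 concentrations, three independent runs; signal sampled every 1 sec.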

[14] = target: Beta-2 adrenergic receptor (Homo sapiens) (UniProt P07550); assay: Adrenergic beta2 receptor (ADRB2) small molecule antagonists, cell-based qHTS assay (AID 1963592); also: series mostly up to about 92 µM; nearly all actives have a fitted effect of over 50% in size
In short: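 Assay format: CHO-ADRB2 cells, 18-20hr seeding at 37C/5% CO2, then compound plus 1nM isoproterenol agonist mix for 0.5hr RT. Homogeneous time-resolved fluorescence cAMP detection after 1hr, expressed as 665/615 nm ratio.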

[15] = target: D(2) dopamine receptor (Homo sapiens) (UniProt P14416); assay: Dopamine D2 receptor (DRD2) small molecule agonists, cell-based qHTS assay (AID 1963594); also: nearly all actives have a fitted effect of over 35% in size
In short: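 cAMP accumulation in DRD2-HEK293 cells measured by HTRF after 1 h detection; compounds added 10 min before NKH477 (200nM […]) forskolin-analogue stimulation, 30 min at room temperature, with Ro20-1724 present at 0.1 mM final.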

[16] = target: D(2) dopamine receptor (Homo sapiens) (UniProt P14416); assay: Dopamine D2 receptor (DRD2) small molecule antagonists, cell-based qHTS assay (AID 1963595; active = well fitted inhibition curve with a large enough effect in the signal ratio in the repeat runs, with a control signal flat; the % refers to the signal ratio)
In short: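 Readout: HTRF cAMP, cAMP-d2 competing with cellular cAMP for anti-cAMP cryptate, read after 1 h. Cells: DRD2-HEK293. Conditions: 0.1 mM Ro20-1724, 12 nM quinpirole, 200 nM NKH477, 30 min RT.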

[17] = cAMP Responsive Elements (CRE) small molecule agonists, cell-based qHTS assay (AID 1963590)
In short: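 HEK 293T cells stably bearing CRE-bla were plated at 2,000 cells per well and rested 18 h. Compounds, positive controls or DMSO were added for 3 h at 37 C. LiveBLAzer B/G substrate was then loaded for 2 h at room temperature.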

[18] = cAMP Responsive Elements (CRE) small molecule antagonists, cell-based qHTS assay (AID 1963591; active = well fitted inhibition curve with a large enough effect in the signal ratio in the repeat runs, not every such curve was filed as active; the % refers to the signal ratio)
In short: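 First, CRE-bla HEK293T cells settled 18 h at 37 C. Next, compound and 0.25 uM final NKH477 were applied for 3 h. Last, LiveBLAzer B/G substrate was loaded for 2 h at room temperature.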

[19] = target: Beta-2 adrenergic receptor (Homo sapiens) (UniProt P07550); assay: Adrenergic beta2 receptor (ADRB2) small molecule agonists, cell-based qHTS assay (AID 1963593);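 also: CHO cells stably overexpressing human ADRB2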
In short: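 CHO cells stably over-expressing ADRB2 were plated overnight at 37C, then dosed with compounds plus a stimulation mix containing 100uM IBMX and 25uM Ro-20-1724 for 0.5hr at room temperature. cAMP was measured by HTRF competition, 1hr.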

[20] = p53 small molecule agonists, cell-based qHTS assay (AID 1963582; active = well fitted activation curve with a large enough effect in the signal ratio in the repeat runs, not every such curve was filed as active; the % refers to the signal ratio)
In short: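 16 h compound exposure (37 C) of p53 response element–bla cells, preceded by 5 h recovery at 37 C/5% CO2; read-out via LiveBLAzer B/G FRET substrate, 2 h RT, fluorescence intensity.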
% is scaled to controls: 0 for no effect and ±100 for the full control effect.

Gonadotropin-releasing hormone receptor (Homo sapiens), sequence (P30968 whole entry, looked up): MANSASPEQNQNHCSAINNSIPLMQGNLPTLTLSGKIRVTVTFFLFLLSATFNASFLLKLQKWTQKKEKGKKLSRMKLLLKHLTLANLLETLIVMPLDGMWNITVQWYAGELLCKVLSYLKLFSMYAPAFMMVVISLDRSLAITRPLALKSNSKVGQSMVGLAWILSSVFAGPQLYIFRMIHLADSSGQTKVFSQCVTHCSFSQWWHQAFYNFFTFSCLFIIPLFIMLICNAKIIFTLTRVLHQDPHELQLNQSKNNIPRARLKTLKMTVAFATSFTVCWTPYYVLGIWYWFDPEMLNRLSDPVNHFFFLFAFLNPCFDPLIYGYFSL
Beta-2 adrenergic receptor (Homo sapiens), sequence (P07550 whole entry, looked up): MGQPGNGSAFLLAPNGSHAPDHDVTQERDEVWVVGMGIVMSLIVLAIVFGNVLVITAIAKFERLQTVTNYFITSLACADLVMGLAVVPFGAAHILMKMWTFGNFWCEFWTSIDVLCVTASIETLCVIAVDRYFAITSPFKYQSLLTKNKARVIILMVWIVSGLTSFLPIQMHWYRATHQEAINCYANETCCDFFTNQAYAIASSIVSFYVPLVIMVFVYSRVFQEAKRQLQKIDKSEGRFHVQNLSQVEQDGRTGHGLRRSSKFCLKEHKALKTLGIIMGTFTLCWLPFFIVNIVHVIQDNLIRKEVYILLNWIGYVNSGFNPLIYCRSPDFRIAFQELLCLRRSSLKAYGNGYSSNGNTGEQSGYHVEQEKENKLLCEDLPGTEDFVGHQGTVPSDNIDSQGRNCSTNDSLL
Muscarinic acetylcholine receptor M1 (Homo sapiens), sequence (P11229 whole entry, looked up): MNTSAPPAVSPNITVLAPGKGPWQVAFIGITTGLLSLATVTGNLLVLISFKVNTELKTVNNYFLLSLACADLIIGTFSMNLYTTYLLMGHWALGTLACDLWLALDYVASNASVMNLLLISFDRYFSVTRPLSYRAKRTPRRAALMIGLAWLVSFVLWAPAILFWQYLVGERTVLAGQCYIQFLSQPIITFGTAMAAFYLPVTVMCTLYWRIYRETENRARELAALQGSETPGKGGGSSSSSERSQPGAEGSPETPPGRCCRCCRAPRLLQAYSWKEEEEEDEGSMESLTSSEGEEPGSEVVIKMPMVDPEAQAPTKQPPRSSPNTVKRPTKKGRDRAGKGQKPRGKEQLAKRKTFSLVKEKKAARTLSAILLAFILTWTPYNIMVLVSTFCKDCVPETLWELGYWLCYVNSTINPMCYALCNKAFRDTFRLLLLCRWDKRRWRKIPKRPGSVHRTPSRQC
KiSS-1 receptor (Homo sapiens), sequence (Q969F8 whole entry, looked up): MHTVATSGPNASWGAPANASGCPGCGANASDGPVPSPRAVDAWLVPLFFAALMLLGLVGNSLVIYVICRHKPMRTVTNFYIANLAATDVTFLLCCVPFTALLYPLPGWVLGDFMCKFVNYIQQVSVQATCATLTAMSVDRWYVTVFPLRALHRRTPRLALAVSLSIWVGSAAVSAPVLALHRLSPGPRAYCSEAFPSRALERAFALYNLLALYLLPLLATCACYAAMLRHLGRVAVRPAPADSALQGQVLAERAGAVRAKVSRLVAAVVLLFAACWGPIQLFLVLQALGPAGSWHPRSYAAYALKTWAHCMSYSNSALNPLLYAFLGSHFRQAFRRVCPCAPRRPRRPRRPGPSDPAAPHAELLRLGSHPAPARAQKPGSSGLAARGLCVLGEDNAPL
D(2) dopamine receptor (Homo sapiens), sequence (P14416 whole entry, looked up): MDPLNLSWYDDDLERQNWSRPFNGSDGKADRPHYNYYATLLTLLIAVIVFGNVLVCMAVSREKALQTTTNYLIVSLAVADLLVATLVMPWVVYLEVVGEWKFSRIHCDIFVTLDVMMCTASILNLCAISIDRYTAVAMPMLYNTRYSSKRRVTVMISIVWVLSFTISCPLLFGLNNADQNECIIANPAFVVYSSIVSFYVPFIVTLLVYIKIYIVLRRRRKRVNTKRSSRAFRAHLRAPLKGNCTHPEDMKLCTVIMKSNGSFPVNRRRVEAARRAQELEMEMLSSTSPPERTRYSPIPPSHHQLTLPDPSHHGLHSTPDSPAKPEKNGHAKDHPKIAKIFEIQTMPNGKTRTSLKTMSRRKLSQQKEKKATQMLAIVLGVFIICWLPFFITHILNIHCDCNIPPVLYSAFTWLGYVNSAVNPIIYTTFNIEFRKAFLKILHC
5-hydroxytryptamine receptor 2A (Homo sapiens), sequence (P28223 whole entry, looked up): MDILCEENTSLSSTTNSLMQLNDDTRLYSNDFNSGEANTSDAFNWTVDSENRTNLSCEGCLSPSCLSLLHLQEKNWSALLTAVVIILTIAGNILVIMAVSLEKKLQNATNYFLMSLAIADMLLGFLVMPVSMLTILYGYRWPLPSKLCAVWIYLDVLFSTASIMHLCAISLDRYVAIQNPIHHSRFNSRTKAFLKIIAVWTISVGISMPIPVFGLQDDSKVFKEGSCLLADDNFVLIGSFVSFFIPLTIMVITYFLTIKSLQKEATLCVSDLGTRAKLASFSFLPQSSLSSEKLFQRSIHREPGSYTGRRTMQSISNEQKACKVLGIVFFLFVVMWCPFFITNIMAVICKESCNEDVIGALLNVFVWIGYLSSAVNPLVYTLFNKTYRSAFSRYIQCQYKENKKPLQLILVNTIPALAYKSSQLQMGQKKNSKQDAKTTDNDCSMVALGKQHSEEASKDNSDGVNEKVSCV

COc1cc(/C=C/c2ccccc2)oc(=O)c1
inactive: Potency [1] | Potency [2] | Potency [3] | Potency [4] | Potency [5] | Potency [6] | Potency [7] | Potency [8] | Potency [9] | Potency [10] | Potency [11] | Potency [12] | Potency [13] | Potency [14] | Potency [15] | Potency [16]

Clc1cccc(Cl)n1
inactive: Potency [1] | Potency [2] | Potency [3] | Potency [4] | Potency [5] | Potency [6] | Potency [7] | Potency [8] | Potency [9] | Potency [10] | Potency [11] | Potency [12] | Potency [13] | Potency [17] | Potency [18] | Potency [14] | Potency [19] | Potency [15]

O=C(O)CCCCCCCCCCCBr
inactive: Potency [1] | Potency [2] | Potency [3] | Potency [4] | Potency [5] | Potency [6] | Potency [7] | Potency [8] | Potency [9] | Potency [10] | Potency [11] | Potency [12] | Potency [13] | Potency [14] | Potency [15] | Potency [16]

O=[N+]([O-])c1ccc2ncccc2c1
inactive: Potency [1] | Potency [2] | Potency [3] | Potency [4] | Potency [5] | Potency [6] | Potency [7] | Potency [8] | Potency [9] | Potency [10] | Potency [11] | Potency [12] | Potency [13] | Potency [17] | Potency [14] | Potency [15] | Potency [16]

Clc1cc(Cl)c2c(c1)N=C1CCCCCN1C2
inactive: Potency [1] | Potency [2] | Potency [3] | Potency [4] | Potency [5] | Potency [6] | Potency [7] | Potency [8] | Potency [20] | Potency [10] | Potency [11] | Potency [13] | Potency [14] | Potency [19] | Potency [15]

O=C1CCc2ccc(OCCCCN3CCN(c4cccc(Cl)c4Cl)CC3)cc2N1
inactive: Potency [2] | Potency [3] | Potency [4] | Potency [5] | Potency [6] | Potency [7] | Potency [8] | Potency [13] | Potency [18]
active: Potency [1] 21.1 µM

CC(=O)Nc1ccc(/C=N/NC(N)=S)cc1
inactive: Potency [1] | Potency [2] | Potency [3] | Potency [4] | Potency [5] | Potency [6] | Potency [7] | Potency [8] | Potency [20] | Potency [10] | Potency [11] | Potency [12] | Potency [13] | Potency [18] | Potency [14] | Potency [15] | Potency [16]

Cn1c(N)nc2nc[nH]c2c1=O
inactive: Potency [1] | Potency [2] | Potency [3] | Potency [4] | Potency [5] | Potency [6] | Potency [7] | Potency [8] | Potency [10] | Potency [11] | Potency [12] | Potency [18]

NC(Cc1ccc(F)cc1)C(=O)O (stereo not drawn)
inactive: activity change, negative = cytotoxicity [1] 2.68% [at 8.39 µM] | activity change [2] -0.388% [at 5.22 µM, active compounds read high] | activation [3] 2.03% [at 6.97 µM] | activation [4] -0.478% [at 5.23 µM] | activation [5] 4.13% [at 5.99 µM] | activation [6] 1.09% [at 5.99 µM] | activity change, negative = cytotoxicity [7] 3.36% [at 5.99 µM] | activity change, negative = cytotoxicity [8] 9.8% [at 5.99 µM] | activity change, negative = cytotoxicity [9] -3.36% [at 5.99 µM] | activation [20] 1.84% [at 5.99 µM] | activation [17] -1.9% [at 8.39 µM] | activity change, negative = inhibition [18] -1.08% [at 8.39 µM] | activity change, negative = inhibition [14] -3.88% [at 8.39 µM] | activation [19] -31.2% [at 8.39 µM] | activation [15] 1.24% [at 8.39 µM] | activity change, negative = inhibition [16] 11.6% [at 8.38 µM]

CCCCCC(C)OC(=O)COc1ccc(Cl)c2cccnc12 (stereo not drawn)
inactive: Potency [1] | Potency [2] | Potency [3] | Potency [4] | Potency [5] | Potency [6] | Potency [7] | Potency [8] | Potency [20] | Potency [10] | Potency [13] | Potency [18] | Potency [14] | Potency [19] | Potency [15] | Potency [16]

CCc1ccc(C)cc1
inactive: Potency [1] | Potency [2] | Potency [3] | Potency [4] | Potency [5] | Potency [6] | Potency [7] | Potency [8] | Potency [20] | Potency [11] | Potency [12] | Potency [13] | Potency [17] | Potency [18] | Potency [14] | Potency [15] | Potency [16]

COC(=O)/C=C/C(C)=C\C=C\C(C)=C\C=C\C=C(C)\C=C\C=C(C)\C=C\C(=O)O
inactive: Potency [1] | Potency [2] | Potency [3] | Potency [4] | Potency [5] | Potency [6] | Potency [7] | Potency [8] | Potency [9] | Potency [11] | Potency [13] | Potency [17] | Potency [14] | Potency [15] | Potency [16]

C[C@H]1[C@H](NC(=O)/C(=N/OC(C)(C)C(=O)O)c2csc(N)n2)C(=O)N1S(=O)(=O)O (stereo in doubt)
inactive: Potency [1] | Potency [2] | Potency [3] | Potency [4] | Potency [5] | Potency [6] | Potency [7] | Potency [8] | Potency [9] | Potency [17] | Potency [18] | Potency [14] | Potency [16]

O=C1NC(=O)[C@@H]2CC=CC[C@H]12
inactive: Potency [1] | Potency [2] | Potency [3] | Potency [4] | Potency [5] | Potency [6] | Potency [7] | Potency [8] | Potency [9] | Potency [10] | Potency [11] | Potency [13] | Potency [19] | Potency [15] | Potency [16]

CC(C)C1=CC2=CC[C@@H]3[C@](C)(CCC[C@@]3(C)C(=O)O)[C@H]2CC1
inactive: Potency [1] | Potency [2] | Potency [3] | Potency [4] | Potency [5] | Potency [6] | Potency [7] | Potency [8] | Potency [9] | Potency [11] | Potency [12] | Potency [13] | Potency [14] | Potency [15] | Potency [16]
